According to the supplement of paper PMC7380943:

Experiments:
[1] = test system: CLZ3 (HCA2 human fibroblast dual HR-NHEJ reporter); test: NHEJ repair efficiency (GFP+ cells) relative to control (log10 fold); higher = more non-homologous end joining; conditions: 5 µM; doxycycline 0.5 ug/mL
[2] = test system: CLZ3 (HCA2 human fibroblast dual HR-NHEJ reporter); test: HR repair efficiency (tdTomato+ cells) relative to control (log10 fold); higher = more homologous recombination; conditions: 5 µM; doxycycline 0.5 ug/mL
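Throughout, for HR repair efficiency (tdTomato+ cells) relative to control: compound given one day before doxycycline, which switches on I-SceI endonuclease expression to create double-strand breaks within the integrated reporter.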
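Throughout, for NHEJ repair efficiency (GFP+ cells) relative to control: compound given one day ahead of doxycycline, which switches on I-SceI endonuclease to cut the chromosomally integrated reporter and create DSBs.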

Row | SMILES | NHEJ repair efficiency (log10) [1] | HR repair efficiency (log10) [2]
1 | C[C@@H]1O[C@@H](Oc2c(-c3cc(O)c(O)c(O)c3)oc3cc(O)cc(O)c3c2=O)[C@H](O)[C@H](O)[C@H]1O [Myricetrin] | 0.0716 | -0.0586
2 | Cc1ccc(C(C)C)c(O)c1 [Thymol] | 0.108 | 0.0691
3 | OC[C@H]1O[C@@H](Oc2cc(O)cc(/C=C/c3ccc(O[C@@H]4O[C@H](CO)[C@@H](O)[C@H](O)[C@H]4O)cc3O)c2)[C@H](O)[C@@H](O)[C@@H]1O [Mulberroside A] | 0.049 | 0.234
4 | O=C(/C=C/c1ccc(O)c(O)c1)O[C@@H]1C[C@](O)(C(=O)O)C[C@@H](O)[C@H]1O [Chlorogenic Acid] | 0.0025 | -0.132
5 | O=C(O)CC(O)(CC(=O)O)C(=O)O [Citric Acid] | -0.0431 | -0.109
6 | CC(C)=CCC[C@](C)(O[C@@H]1O[C@H](CO[C@@H]2O[C@@H](CO)[C@H](O)[C@H]2O)[C@@H](O)[C@H](O)[C@H]1O)[C@H]1CC[C@]2(C)[C@@H]1[C@H](O)C[C@@H]1[C@@]3(C)CC[C@H](O[C@@H]4O[C@H](CO)[C@@H](O)[C@H](O)[C@H]4O[C@@H]4O[C@H](CO)[C@@H](O)[C@H](O)[C@H]4O)C(C)(C)[C@@H]3CC[C@]12C [Ginsenoside Rc] | 0.0541 | 0.0964
7 | COc1ccc(C=O)c(O)c1 [4-Methoxysalicylaldehyde] | 0.00827 | -0.0885
8 | C[C@@H]1O[C@@H](O[C@H]2[C@H](O[C@H]3CC[C@@]4(C)[C@@H](CC[C@]5(C)[C@@H]4CC=C4[C@@H]6CC(C)(C)CC[C@]6(C(=O)O)CC[C@]45C)[C@]3(C)CO)OC[C@H](O)[C@@H]2O)[C@H](O)[C@H](O)[C@H]1O [α-Hederin] | -0.0243 | -0.192
9 | C[C@H]1O[C@@H](O[C@H]2CC[C@@]3(C)[C@@H](CC[C@]4(C)[C@@H]3C=CC3=C5CC(C)(C)CC[C@]5(CO)[C@H](O)C[C@]34C)[C@]2(C)CO)[C@H](O)[C@@H](O[C@@H]2O[C@H](CO)[C@@H](O)[C@H](O)[C@H]2O)[C@H]1O [Saikosaponin B2] | 0.0489 | 0.123
10 | C=C1C[C@@]23CC[C@H]4[C@@](C)(CCC[C@@]4(C)C(=O)O[C@@H]4O[C@H](CO)[C@@H](O)[C@H](O)[C@H]4O)[C@@H]2CC[C@]1(O[C@@H]1O[C@H](CO)[C@@H](O)[C@H](O)[C@H]1O)C3 [Rubusoside] | 0.0726 | 0.0779
11 | O=c1c2ccccc2nc2n1CCc1c-2[nH]c2ccccc12 [Rutecarpine] | -0.038 | -0.0255
12 | COc1ccc(-c2coc3cc(O)ccc3c2=O)cc1 [Formononetin] | -0.06 | 0.128
13 | C[C@H]1[C@H](C)CC[C@]2(C(=O)O[C@@H]3O[C@H](CO[C@@H]4O[C@H](CO)[C@@H](O[C@@H]5O[C@H](C)[C@H](O)[C@@H](O)[C@H]5O)[C@H](O)[C@H]4O)[C@@H](O)[C@H](O)[C@H]3O)CC[C@]3(C)C(=CC[C@@H]4[C@@]5(C)C[C@@H](O)[C@H](O)[C@@](C)(CO)[C@@H]5CC[C@]43C)[C@H]12 [Asiaticoside] | -0.0035 | -0.0111
14 | C/C=C(/C)C(=O)OC(C)(C)[C@@H]1Cc2c(ccc3ccc(=O)oc23)O1 [Columbianadin] | -0.0553 | -0.0376
15 | OC[C@H]1O[C@@H](Oc2c(O)cc(O)cc2/C=C/c2ccc(O)cc2)[C@H](O)[C@@H](O)[C@@H]1O [2,3,5,4'-Tetrahydroxy Stilbene 2-Ο-Β-D-Glucoside] | 0.157 | -0.0324
16 | CC(C)[C@@H]1[C@H]2OC(=O)[C@@H]1[C@@H]1CC[C@@H]3CN(C)[C@H]2[C@@]31C [Dendrobine] | 0.165 | 0.272
17 | C[C@]1(O)C[C@@H](O)[C@]2(O)C=CO[C@@H](O[C@H]3O[C@H](CO)[C@@H](O)[C@H](O)[C@H]3O)[C@@H]21 [Harpagide] | 0.0851 | -0.126
18 | CC(C)=CCC[C@](C)(O[C@@H]1O[C@H](CO[C@@H]2O[C@H](CO)[C@@H](O)[C@H](O)[C@H]2O)[C@@H](O)[C@H](O)[C@H]1O)[C@H]1CC[C@]2(C)[C@@H]1[C@H](O)C[C@@H]1[C@@]3(C)CC[C@H](O[C@@H]4O[C@H](CO)[C@@H](O)[C@H](O)[C@H]4O)C(C)(C)[C@@H]3CC[C@]12C [Gypenoside Xvii] | 0.0522 | 0.00706
19 | C=C1CC[C@@H]2[C@](C)(CO)[C@H](O)CC[C@@]2(C)[C@@H]1C/C=C1/C(=O)OC[C@H]1O [Andrographolide] | 0.0511 | 0.266
